Our source for the growth values is PubChem BioAssay (NCI).

Compounds without any hit were thinned out: in the full panel of roughly 83,000, 20% have a hit.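 Compound tested at a single concentration for 48 hours in 96-well plates; a percent growth value below 10 was scored as active.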 A number with no mark means an inactive call. Activity calls are given as the source filed them.

This test deals with MDA-MB-468 breast. Kind of test: NCI-60 one-dose screen, 48 h (100 = growth as untreated, 0 = no growth, -100 = all killed). The conditions noted are these: 10 µM unless noted.
Turning to `O=C(/C=C\c1ccc(OCCCCCC[P+](c2ccccc2)(c2ccccc2)c2ccccc2)cc1)c1ccc2c(c1)OCCO2`, the growth is -38.6% (active).
Consider `COc1cccc(/C=C2\COc3ccc(O)c(O)c3C2=O)c1`, for which the growth was -11.1% (active).
The figure for `CC/C=C\C[C@H]1CC=C2C(=O)C=C[C@@H]2CC=CCCCC(=O)O[C@@H](CCCCC)CC=C2C(=O)C=C[C@@H]2CC=CCCCC(=O)O[C@@H](CCCCC)CC=C2C(=O)C=C[C@@H]2CC=CCCCC(=O)O[C@@H](CCCCC)CC=C2C(=O)C=C[C@@H]2CC=CCCCC(=O)O1` is 29.8% [7.9 µM]; for `C=C(C)[C@@H]1CC[C@]2(C(=O)N=C=S)CC[C@]3(C)[C@H](CC[C@@H]4[C@@]5(C)CCC(=O)C(C)(C)[C@@H]5CC[C@]43C)[C@@H]12` it is 11.2%.
The figure for `NC(CCCC(N)C(=O)c1ccccc1)C(=O)O` (configuration not stated) is 113%.
The figure for `COc1cc(C2C3=C(COC3=O)Nc3cc4c(cc32)CCC4)cc2c1OCO2` (configuration not stated) is -8.49% (active).
Turning to `COc1ccc(-c2c(C(=O)NS(C)(=O)=O)n(Cc3cccc(C(F)(F)F)c3)c3ccccc23)cc1`, the growth was 86.6%.
To `O=C(NNc1ccc(-c2ccccc2)nn1)c1ccc(F)cc1` belongs 98.2%; to `O=Cc1c(O)c2ccccc2[nH]c1=O`, 94.5%; to `CN1CCN(CCNc2nccc(-c3c(-c4cccc(O)c4)nc4sccn34)n2)S1(=O)=O`, 79.4%.
To `COc1cc(/C=N/NC(=O)c2cnn3c2NC(c2ccccc2)C3)ccc1Oc1ccccc1` (configuration not stated) belongs 6.71% (active); to `O=S(=O)(CCN1CCOCC1)Nc1cncc(-c2ccc3ncnc(Nc4ccc(F)c(Cl)c4)c3c2)c1`, -23.1% (active).
